From PubChem BioAssay (NCATS) come the findings set out here.

Records with an inconclusive call do not appear. Active and inactive are the calls of the source. The call rests on the fitted dose curve; in most records, active means well fitted curve in the direction sought with a large enough effect; inconclusive means small, poorly fitted or top-dose-only effect, or another doubt; inactive means no such curve, though single readings can be large; an effect the other way counts as inactive or inconclusive. Residues, ends and D or L forms follow the SMILES beside them. *: point of attachment. Cbz = O=C(OCc1ccccc1)*

A short description of assay [1]: qHTS of pediatric cancer cell lines to identify multiple opportunities for drug repurposing: Primary screen for A673 cells (AID 1347092). Further: nearly all actives have a fitted effect of over 45% in size. In a few lines:
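Cell viability of A673 measured by CellTiter-Glo ATP luminescence after 48 hours compound exposure. Dilution series spanned 0.78 nM to 46 µM (MIPE, 11-point) or 0.59 nM to 46 µM (NPC, 8-point); bortezomib 2.3 uM positive control.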
(In general: qHTS replaces the single test concentration by a dilution series.)

Assay [2] is described as follows: qHTS of pediatric cancer cell lines to identify multiple opportunities for drug repurposing: Primary screen for SK-N-MC cells (AID 1347093). In a few lines: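 Metabolically active cells were quantified by ATP-dependent luminescence (CellTiter-Glo, 15 min at room temperature) following 48 h treatment. Cells had been plated at 500-1,000 per well and settled for 5 h beforehand.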

Assay [3] in a line: qHTS of pediatric cancer cell lines to identify multiple opportunities for drug repurposing: Primary screen for BT-37 cells (AID 1347094). In a few lines:
(§1)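 Readout: CellTiter-Glo luminescence, 48 h treatment. Controls DMSO (neutral) and bortezomib 2.3 µM final (positive). Potency and efficacy taken from primary-screen concentration-response curves.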

A short description of assay [4]: qHTS of pediatric cancer cell lines to identify multiple opportunities for drug repurposing: Primary screen for NB-EBc1 cells (AID 1347095). In a few lines: as §1
Assay [5] can be described thus: qHTS of pediatric cancer cell lines to identify multiple opportunities for drug repurposing: Primary screen for Saos-2 cells (AID 1347097). Further: nearly all actives have a fitted effect of over 40% in size. In a few lines: as §1
Assay [6] is described as follows: qHTS of pediatric cancer cell lines to identify multiple opportunities for drug repurposing: Primary screen for SK-N-SH cells (AID 1347098). Further: nearly all actives have a fitted effect of over 65% in size. In a few lines: (§2)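 Cells (500-1,000/well) rested 5 h, then received compounds for 48 h; metabolically active cells were measured by CellTiter-Glo luminescence. Final concentrations spanned up to 46 µM (MIPE, 11-point) or 0.59 nM-46 µM (NPC, 8-point) in primary screens, 11-point in follow-ups.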

Assay [7] can be described thus: qHTS of pediatric cancer cell lines to identify multiple opportunities for drug repurposing: Primary screen for NB1643 cells (AID 1347099). Further: nearly all actives have a fitted effect of over 50% in size. In a few lines: as §1
A short description of assay [8]: qHTS of pediatric cancer cell lines to identify multiple opportunities for drug repurposing: Primary screen for LAN-5 cells (AID 1347100). In a few lines:
as §2

Assay [9] can be described thus: qHTS of pediatric cancer cell lines to identify multiple opportunities for drug repurposing: Primary screen for BT-12 cells (AID 1347101). Further: nearly all actives have a fitted effect of over 25% in size. In a few lines:
as §2

The nature of assay [10]: qHTS of pediatric cancer cell lines to identify multiple opportunities for drug repurposing: Primary screen for Rh18 cells (AID 1347102). Further: nearly all actives have a fitted effect of over 65% in size. In a few lines: as §2
Assay [11] is described as follows: qHTS of pediatric cancer cell lines to identify multiple opportunities for drug repurposing: Primary screen for OHS-50 cells (AID 1347103). Further: nearly all actives have a fitted effect of over 40% in size. In a few lines: as §2
The nature of assay [12]: qHTS of pediatric cancer cell lines to identify multiple opportunities for drug repurposing: Primary screen for RD cells (AID 1347104). Further: nearly all actives have a fitted effect of over 55% in size. In a few lines:
as §1

Assay [13] can be described thus: qHTS of pediatric cancer cell lines to identify multiple opportunities for drug repurposing: Primary screen for MG 63 (6-TG R) cells (AID 1347105). Further: nearly all actives have a fitted effect of over 50% in size. In a few lines:
as §1

Assay [14] can be described thus: qHTS of pediatric cancer cell lines to identify multiple opportunities for drug repurposing: Primary screen for Rh30 cells (AID 1347107). Further: nearly all actives have a fitted effect of over 75% in size. In a few lines:
as §2

Assay [15] in a line: qHTS of pediatric cancer cell lines to identify multiple opportunities for drug repurposing: Primary screen for Rh41 cells (AID 1347108). Further: nearly all actives have a fitted effect of over 70% in size. In a few lines:
as §1

Assay [16] in a line: qHTS of pediatric cancer cell lines to identify multiple opportunities for drug repurposing: Confirmatory screen for NB1643 cells (AID 1347109). Further: nearly all actives have a fitted effect of over 45% in size. In a few lines: as §2
Assay [17] in a line: qHTS of pediatric cancer cell lines to identify multiple opportunities for drug repurposing: Confirmatory screen for A673 cells (AID 1347110).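 Further: cells exposed to compound for 48 h before the viability read; nearly all actives have a fitted effect of over 65% in size.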 In a few lines: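 Viability was read as ATP luminescence (CellTiter-Glo) after 48 h of compound exposure at 37 C in A673 cells seeded at 500-1,000/well. Titrations reached 46 uM final, with 11 points in the confirmatory screen. Concentration-response curves were fitted directly.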

Assay [18] can be described thus: qHTS of pediatric cancer cell lines to identify multiple opportunities for drug repurposing: Confirmatory screen for SK-N-MC cells (AID 1347111).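 Further: cells exposed to compound for 48 h before the readout; nearly all actives have a fitted effect of over 70% in size.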 In a few lines: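 Seed 500-1,000 cells/well; rest 5 h at 37 degrees C. Pin-transfer compounds, 11-point titration. Incubate 48 h. Add CellTiter-Glo, 15 min RT, read luminescence.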
Assay [19] is described as follows: qHTS of pediatric cancer cell lines to identify multiple opportunities for drug repurposing: Primary screen for control Hh wild type fibroblast cells (AID 1347106). Further: nearly all actives have a fitted effect of over 55% in size. In a few lines:
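Viability after 48 h compound treatment at 37C, 500-1,000 cells/well, read as ATP luminescence with CellTiter-Glo. Primary screens used 11-point (MIPE, 0.78 nM-46 µM) or 8-point (NPC, 0.59 nM-46 µM) final concentrations; follow-up screens used 11-point dilutions.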
Potency means the concentration at half of the fitted maximal effect.

On to `C[C@H](NCc1ccc2c(c1)nc(NC(=O)c1ccc(-c3cn[nH]c3)s1)n2CCc1ccccc1)C(C)(C)C`, for which the Potency in assay [1] was 743 nM (active); in [2], 1660 nM (active); in assay [3], 1370 nM (active); in assay [4], 1870 nM (active); in [5], 1180 nM (active); in assay [6], 3040 nM (active). Moreover, the Potency in assay [7] is 1180 nM (active); in assay [8] it was 833 nM (active); in assay [9], 2430 nM (active); in [10], 2960 nM (active); in assay [11] it was 1090 nM (active); in assay [12], 3720 nM (active). Further, the Potency in assay [13] was 2960 nM (active); in [14], 14800 nM (active); in [15], 2350 nM (active); in [16] it was 1040 nM (active); in assay [17], 928 nM (active); in [18] it was 928 nM (active).
Turning to `CC(C)NC[C@@H](C(=O)N1CCN(c2ncnc3c2[C@H](C)C[C@H]3O)CC1)c1ccc(Cl)cc1`, the Potency in assay [1] is 11800 nM (active); in assay [2], 132 nM (active); in assay [3], 4320 nM (active); in [4] it was 833 nM (active); in [5], 6620 nM (active); in assay [6] it was 12100 nM (active). Also, the Potency was 3320 nM (active) in [7]; 2960 nM (active) in assay [8]; 5900 nM (active) in assay [10]; 193 nM (active) in assay [11]; 1180 nM (active) in assay [12]; 3720 nM (active) in assay [13]. Besides, the figures for the Potency in assay [15] and in assay [18] were 332 nM (active) and 2930 nM (active), respectively.
In the case of `CCc1nc(-c2cccc(C)c2)c(-c2ccnc(NC(=O)c3ccccc3)c2)s1`, the Potency in assay [1] was 23500 nM (active); in assay [2], 29600 nM (active); in [3] it was 27300 nM (active); in assay [4] it was 20900 nM (active); in assay [5], 16600 nM (active); in [7], 18700 nM (active). The Potency result in assay [6], in assay [10] and in assay [19] was “inactive” throughout.
Regarding `Cc1[nH]c(C=C2C(=O)Nc3ccccc32)c(C)c1CCC(=O)O`, the Potency in assay [1] is 1180 nM (active); in assay [2] it was 590 nM (active); in assay [3], 863 nM (active); in assay [4], 148 nM (active); in assay [5] it was 3320 nM (active); in [6], 541 nM (active). Moreover, the Potency in assay [7] was 3320 nM (active); in assay [8], 132 nM (active); in [9] it was 7690 nM (active); in assay [10] it was 23500 nM (active); in assay [11] it was 1220 nM (active); in assay [12] it was 18700 nM (active). For the same compound, the Potency result in assay [19], in assay [16], in assay [17] and in assay [18] was “inactive” throughout.
`CCOc1cc2ncc(C#N)c(Nc3ccc(OCc4ccccn4)c(Cl)c3)c2cc1NC(=O)C=CCN(C)C`: the Potency is 74.3 nM (active) in assay [1]; 105 nM (active) in assay [2]; 1090 nM (active) in [3]; 332 nM (active) in assay [4]; 1180 nM (active) in assay [5]; 121 nM (active) in assay [6]. Also, the Potency in [7] is 590 nM (active); in [8] it was 1480 nM (active); in assay [9], 1930 nM (active); in assay [12], 418 nM (active); in [17], 10400 nM (active); in assay [18] it was 10400 nM (active).
With `FC(F)(F)c1ccc(Nc2nc3ccc(Oc4ccnc(-c5ncc(C(F)(F)F)[nH]5)c4)cc3[nH]2)cc1`, the Potency was 14800 nM (active) in assay [1]; 4180 nM (active) in [2]; 13700 nM (active) in assay [3]; 20900 nM (active) in [4]; 7430 nM (active) in assay [5]; 5410 nM (active) in assay [6]. The Potency is 16600 nM (active) in assay [7], 24300 nM (active) in [11] and 18700 nM (active) in [12]. Moreover, the Potency result in assay [19] is “inactive”.
Turning to `NC(=O)N1CCC(CC(=O)N2CCC([C@H]3c4ncc(Br)cc4CCc4cc(Cl)cc(Br)c43)CC2)CC1`, the Potency was 14800 nM (active) in assay [1]; 14800 nM (active) in assay [2]; 19300 nM (active) in assay [3]; 13200 nM (active) in assay [4]; 18700 nM (active) in [5]; 14800 nM (active) in assay [7]. The Potency in assay [8] is 7430 nM (active); in [9] it was 21700 nM (active); in assay [11] it was 8630 nM (active); in assay [12] it was 20900 nM (active); in assay [13], 18700 nM (active); in assay [15], 5900 nM (active). Besides, the Potency result in assay [19] is “inactive”.
Regarding `CC(C)C[C@@H](C=O)NC(=O)[C@H](CC(C)C)NC(=O)[C@H](CC(C)C)NC(=O)OCc1ccccc1` (Cbz-Leu-Leu-Leu-aldehyde), the Potency in [1] was 235 nM (active); in [2], 83.3 nM (active); in assay [3], 863 nM (active); in [4], 166 nM (active); in [5], 743 nM (active); in assay [6], 857 nM (active). The Potency in assay [7] is 372 nM (active); in assay [8], 662 nM (active); in assay [9] it was 1530 nM (active); in [10] it was 1320 nM (active); in [11] it was 685 nM (active); in assay [12], 662 nM (active). The Potency in assay [13] is 372 nM (active); in assay [19] it was 2960 nM (active); in assay [14], 3720 nM (active); in assay [15] it was 1480 nM (active); in assay [16], 1170 nM (active); in assay [17], 1170 nM (active). Moreover, in assay [18], the Potency was 369 nM (active).
As to `O=C1NC(=O)[C@@H](c2cn3c4c(cccc24)CCC3)[C@H]1c1c[nH]c2ccccc12`, the Potency was 235 nM (active) in assay [1]; 46.9 nM (active) in assay [2]; 2170 nM (active) in assay [3]; 46.9 nM (active) in [4]; 148 nM (active) in assay [5]; 332 nM (active) in assay [8]. Also, the Potency was 2170 nM (active) in assay [9]; 863 nM (active) in assay [11]; 235 nM (active) in assay [12]; 2330 nM (active) in [17]; 928 nM (active) in assay [18]. The Potency result in [6], in assay [10] and in [14] was “inactive” in each case.
In the case of `COc1ccc(Nc2cc(-c3cnc(N)nc3)nc(N3CCOCC3)n2)cn1`, the Potency was 5900 nM (active) in [1]; 372 nM (active) in assay [2]; 13700 nM (active) in assay [3]; 2960 nM (active) in assay [4]; 1180 nM (active) in [5]; 7640 nM (active) in assay [6]. For the same compound, the Potency was 2960 nM (active) in assay [7]; 4180 nM (active) in [8]; 21700 nM (active) in assay [9]; 6620 nM (active) in [10]; 4180 nM (active) in assay [12]; 5900 nM (active) in assay [14]. The Potency in assay [15] was 2960 nM (active); in [16], 8270 nM (active); in [17] it was 9270 nM (active); in assay [18], 6570 nM (active).
For the compound `Nc1ccn(C2CO[C@H](CO)O2)c(=O)n1` (stereo partly specified), the Potency entry in [1], in assay [2], in [3], in assay [4], in [5] and in [6] was “inactive” each time. In addition, the Potency result in [7], in assay [8], in assay [9], in [10], in [11] and in assay [12] was “inactive” in each case. Further, the Potency result in assay [19], in assay [14] and in assay [15] was “inactive” throughout.
